Among all 65,000 compounds or so, about 320 (0.49%) were called active.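 Rule for the calls: active = top-ranked compounds by inhibition in the single 10 µM screen, taking a fixed number of the strongest; inactive = the rest, inconclusive results apart.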 Shown is part of a subset that was picked to be rich in actives.

For 97 molecules, inhibition results are on record in PubChem BioAssay AID539 (SRMLSC, 2006).

The test system of this test is phosphomevalonate kinase (Streptococcus pneumoniae D39). The test can be described thus: phosphomevalonate kinase enzyme inhibition – biochemical, mevalonate pathway, pilot trial included, primary screen (AID 539).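 Note: 0% = full reaction with DMSO carrier and 100% = background rate without enzyme reaction.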 The conditions noted are these: purified PMK, PK/LDH-coupled NADH absorbance 340 nm, at 10 µM, stronger effect = higher value.
Where [1] appears, read: measured here: pilot screen replicates.

Usually inhibition stands for how much of the control response was suppressed. As to `CCC(=O)c1ccc(OCC(O)CN2CCN(c3cccc(C(F)(F)F)c3)CC2)cc1` (configuration not stated), the inhibition is 0% (inactive). Same read-out and setting: the figure for `O=C(COc1ccc2c3c(c(=O)oc2c1)CCC3)NC1CCCCC1` is 15% (inactive); for `CCCCCOC(=O)C1=C(C)Nc2nnnn2C1c1ccc(OC)c(OC)c1OC` (configuration not stated) it is 11% (inactive); for `CC(=O)C1C(c2ccc(Cl)cc2)NC(=O)NC1(O)C(F)(F)F` (configuration not stated) it is 7% (inactive). On the same count and under the same terms, the figure for `Cn1c(SCC(=O)N2CCOCC2)nnc1-c1ccc(NC(=O)c2ccccc2F)cc1` is 40% (active); for `O=C(Cn1nc(Cc2cccnc2)c2ccccc2c1=O)NCC1COc2ccccc2O1` (configuration not stated) it is 7% (inactive); for `CCOc1ccc(CNC(=O)C2CCC(=O)N2C2CCCC2)cc1OC` (configuration not stated) it is 11% (inactive). In the case of `CCOc1ccc2[nH]c(=O)c(CN(CCCO)C(C)=O)cc2c1`, the inhibition was 20% (inactive). `Cn1c(=O)oc2cc(S(=O)(=O)N3CCC(C(=O)Nc4ccc(OC(F)(F)F)cc4)CC3)ccc21`: the inhibition is 14% (inactive). Moreover, the inhibition under setting [1] worked out at 2%. Consider `CCOC(=O)C1CCN(C(=O)C2CCN(S(=O)(=O)c3c(C)noc3C)CC2)CC1`, for which the inhibition is 11% (inactive). Same read-out and setting: the figure for `O=C(Nc1ccc(S(=O)(=O)N2CCCC2)cc1Cl)C1=COCCO1` is 14% (inactive). Same read-out and setting: the figure for `Cc1ccc(C(=O)NC2CC(C)(C)NC(C)(C)C2)c(C)c1` is 1% (inactive); for `N#Cc1ccccc1-n1c(N)c(C(=O)N2CCCC2)sc1=S` it is 4% (inactive). On the same count and under the same terms, in the case of `Cn1c(SCC(=O)Nc2cccc(O)c2)nnc1-c1ccc(S(=O)(=O)N2CCOCC2)cc1` it was 0% (inactive); in that of `CCCN(c1ccc(C(C)C)cc1)S(=O)(=O)c1c(C)[nH]c(=O)[nH]c1=O`, 8% (inactive).

As for `CCOCCCN1C(=O)CN(C2CCCCC2)C(=O)C1c1ccc(OCC)c(OC)c1` (configuration not stated), the inhibition was 29% (active).

On to `Cc1cccc(NC(=O)c2ccc3ccccc3n2)n1`, for which the inhibition is 0% (inactive). This molecule displayed an inhibition under setting [1] of 0.5%. As to `Cn1c(=O)[nH]c(=O)c2c1nc(Br)n2CCCCSc1nc2ccccc2o1`, the inhibition is 8% (inactive). For `C=CCn1c(C)cc(C(=O)CN2C(=O)c3ccccc3C2=O)c1C`, the inhibition was 13% (inactive). Still for that read-out and setting: in the case of `COc1ccccc1N1CCN(c2nc3ccccc3n3nnnc23)CC1` it was 7% (inactive); in that of `COC(=O)CCSc1nccn1Cc1ccccc1`, 0% (inactive). The same measure, in the same setting: the figure for `CCOC(=O)Cc1csc(NC(=O)C(C)(C)C)n1` is 4% (inactive); for `COc1ccc(N(CC(=O)NC2CCCCCCC2)S(=O)(=O)c2c(C)nn(C)c2C)cc1` it is 10% (inactive). On to `Nc1c(C(=O)NCc2ccccc2)nnn1Cc1cccc(Cl)c1`, for which the inhibition is 0% (inactive). On the same count and under the same terms, in the case of `Cc1ccc(C)c(NC(=O)C2CCCN2C(=O)OC(C)(C)C)c1` (configuration not stated) it was 0% (inactive); in that of `O=C(CSc1nnnn1-c1ccc2c(c1)CCC2)Nc1ccc2c(c1)OCCO2`, 0% (inactive); in that of `COc1ccc(CCn2nnnc2C(c2ccccc2)N2CCN(C)CC2)cc1OC` (configuration not stated), 18% (inactive). On to `CC1CCCCC1NC(=O)CCS(=O)(=O)c1cccc2nonc12` (configuration not stated), for which the inhibition was 0% (inactive). Regarding `CCc1ccccc1NC(=O)c1cccs1`, the inhibition was 7% (inactive). The same measure, in the same setting: the figure for `NC(=O)C1CCN(C(=O)c2ccc(C(F)(F)F)cc2)CC1` is 12% (inactive); for `CCOC(=O)c1nnn(-c2nc(OC)nc(N(C)C)n2)c1-c1ccccc1` it is 17% (inactive); for `CC(C)N(C(=O)Cn1c(SCC(=O)N2CCN(c3ccccc3)CC2)nc2ccccc21)C(C)C` it is 4% (inactive). Consider `N=c1c2c3c(sc2ncn1N)CCCCC3`, for which the inhibition is 17% (inactive). Still for that read-out and setting: the figure for `O=C(O)CCN1C(=O)CC2(CCCCC2)C1=O` is 12% (inactive); for `COc1ccc(OC)c2[nH]c(=O)c(CCNC(=O)C(C)(C)C)cc12` it is 7% (inactive).

On to `CCn1ncc(Br)c1C(=O)Nc1cc(C)ccc1F`, for which the inhibition was 6% (inactive).

Take `c1csc(-c2nc(-c3ccncc3)no2)c1`: the inhibition is 0% (inactive). With `CC(C)C(NC(=O)c1cccc(S(=O)(=O)N2CCOCC2)c1)C(=O)NCCc1ccccn1` (configuration not stated), the inhibition was 11% (inactive). On the same count and under the same terms, in the case of `O=C(Nc1cccc2c1CCCC2)C1CCN(C(=O)NC2CCCCC2)CC1` it was 13% (inactive). On the same count and under the same terms, the figure for `Cc1ccccc1C(=O)Nc1cccc(-c2nnc(SCC(=O)O)n2C)c1` is 7% (inactive); for `c1ccc(CCN2CN=C(Nc3nc4ccccc4o3)NC2)cc1` it is 7% (inactive). Same read-out and setting: in the case of `O=C1c2ccccc2C(=O)N1c1ccccc1S(=O)C(F)(F)F` (configuration not stated) it was 12% (inactive). Regarding `Cc1ccccc1-n1nnc2c(=O)oc3ccccc3c21`, the inhibition is 10% (inactive). Under setting [1], this molecule displayed an inhibition of 4%.

Turning to `CC1CCc2c(sc(NC(=O)c3ccc(Cn4cc(Br)cn4)o3)c2C(N)=O)C1` (configuration not stated), the inhibition was 0% (inactive). Still for that read-out and setting: in the case of `COc1ccc(OC)c2c1sc(=NC(=O)CN1C(=O)CCC1=O)n2C` it was 12% (inactive). The same measure, in the same setting: the figure for `Cc1cc(NC(=O)Cn2nc(C(F)(F)F)c3c2CCCC3)no1` is 3% (inactive). The same measure, in the same setting: in the case of `O=C1CSC(=O)N1CCOCCN1C(=O)CSC1=O` it was 8% (inactive).

Regarding `CCC1CCCCN1CCNC(=O)c1[nH]c(C)c(C(C)=O)c1C` (configuration not stated), the inhibition was 1% (inactive).

Consider `Cc1ccccc1CN1CCN(C(=O)c2cccc(F)c2)CC1`, for which the inhibition is 0% (inactive). In addition, the inhibition under setting [1] amounted to 2%. Take `CCOC(=O)C1CCN(C(=O)C2CCN(S(=O)(=O)CC)CC2)CC1`: the inhibition was 2% (inactive). Still for that read-out and setting: the figure for `CCOC(=O)C1CCN(C(=O)C2CCN(S(=O)(=O)N3CCCC3)CC2)CC1` is 30% (active). Regarding `CCOC(=O)c1cccc(NC(=O)CN(c2ccc(C)cc2)S(=O)(=O)c2c(C)noc2C)c1`, the inhibition was 13% (inactive). In the case of `CCN(CC)S(=O)(=O)c1cccc(C(=O)NCC(=O)OCC(=O)NCc2ccccc2)c1`, the inhibition was 0% (inactive). `C1=C(CCNc2ncnc3c2cnn3-c2ccccc2)CCCC1`: the inhibition is 8% (inactive). Under setting [1], this molecule displayed an inhibition of 0.5%. Consider `CCOC(=O)N1CCN(Cc2nc3c(c(=O)n(C)c(=O)n3C)n2Cc2ccccc2)CC1`, for which the inhibition was 2% (inactive). Besides, under setting [1], the inhibition stood at 1%. Consider `CCOc1cc2[nH]c(=S)n(CCCN3CCCC3=O)c(=O)c2cc1OCC`, for which the inhibition is 14% (inactive). On the same count and under the same terms, the figure for `Cc1ccc(S(=O)(=O)N2CCOCC2)cc1C(=O)NCc1ccc(F)cc1` is 8% (inactive); for `CCOc1ccc(CNC(=O)C2CC(=O)N(C3CCCC3)C2)cc1OC` (configuration not stated) it is 8% (inactive). Still for that read-out and setting: the figure for `COC(=O)c1ccc(Oc2nc(Nc3ccc(F)cc3)nc(N3CCCC3)n2)cc1` is 4% (inactive); for `COc1ccccc1NC(=O)C1=C(C)NC2=C(C(=O)CCC2)C1c1ccc(C)o1` (configuration not stated) it is 26% (active); for `COc1ccc(C2C(C(=O)Nc3ccccc3OC)=C(C)Nc3nnnn32)c(OC)c1` (configuration not stated) it is 8% (inactive). As for `COCCN(CC(=O)Nc1ccccc1C)S(=O)(=O)c1ccc(S(=O)(=O)N2CCCC2)cc1`, the inhibition was 10% (inactive). Under setting [1], this molecule yielded an inhibition of 2.5%. Consider `Clc1ccc(Cn2ncc3c(NCc4cccnc4)ncnc32)cc1`, for which the inhibition is 9% (inactive). The molecule also returned an inhibition under setting [1] of 1.5%.

As for `COc1ccccc1NC(=O)CN1CCN(S(=O)(=O)c2ccc(Br)cc2)CC1`, the inhibition is 5% (inactive). On the same count and under the same terms, in the case of `CCOC(=O)N1CCN(S(=O)(=O)c2cc3c(cc2C)NC(=O)CO3)CC1` it was 14% (inactive); in that of `CCOC(=O)c1[nH]c2ccc(OC)cc2c1NC(=O)CCN1CCN(Cc2ccccc2)CC1`, 6% (inactive); in that of `CCc1nnc(NC(=O)CSc2nnc(COc3ccc(C#N)cc3)n2-c2ccccc2)s1`, 4% (inactive). Same read-out and setting: the figure for `Cn1c(=O)c2c(nc(N3CCCCCC3)n2CC(O)COc2ccc(Cl)cc2)n(C)c1=O` (configuration not stated) is 7% (inactive). For `CCC(CC)C(=O)Nc1cccc(C(=O)N2CCCC2)c1`, the inhibition is 4% (inactive). For `Cc1ccc(-c2ccc(=O)n(CC(=O)NCCCN3CCCCC3)n2)cc1`, the inhibition is 18% (inactive). On the same count and under the same terms, in the case of `Cc1ccc(S(=O)(=O)N2CCN(C(=O)CCC(=O)NC3CCCc4ccccc43)CC2)cc1` (configuration not stated) it was 21% (inactive); in that of `O=C(NCCCN1CCCCCC1)C1CC(=O)N(C2CCCC2)C1` (configuration not stated), 12% (inactive); in that of `Cc1nc2nc[nH]n2c(=O)c1NC(=O)c1cccc(OCC(C)C)c1`, 12% (inactive).

For the molecule `c1ccc(CCn2nnnc2CN2CCN(C3CCCC3)CC2)cc1`, the inhibition was 0% (inactive). Also, the inhibition under setting [1] was determined as 0.5%. Consider `CCC1CCCCN1CCCNC(=O)Cn1nc(-c2ccccc2)ccc1=O` (configuration not stated), for which the inhibition is 26% (active).

Take `COc1ccc2[nH]c3ccc(OC)cc3c2c1`: the inhibition was 6% (inactive). The same measure, in the same setting: in the case of `COc1ccc(NC(=O)C2CCCN(S(=O)(=O)c3cccc4cccnc34)C2)cc1` (configuration not stated) it was 8% (inactive); in that of `COc1ccc(S(=O)(=O)N2CCC(C(=O)N3CCOCC3)CC2)cc1OC`, 8% (inactive). For the molecule `Cc1ccc(C)n1C(Cc1ccccc1)C(=O)O` (configuration not stated), the inhibition was 7% (inactive). For the molecule `c1cnc(NC2C3CC4CC(C3)CC2C4)nc1` (configuration not stated), the inhibition was 7% (inactive). Regarding `CCc1nnc(NC(=O)CCC(=O)O)s1`, the inhibition was 0% (inactive). Turning to `CC1(C)CC(=O)C=C(NC2CC(C)(C)NC(C)(C)C2)C1`, the inhibition was 8% (inactive). In the case of `CCCCNc1nc2c(c(=O)n(C)c(=O)n2C)n1Cc1cccc(OC)c1`, the inhibition is 0% (inactive). Still for that read-out and setting: in the case of `COCCNC(=O)C(C#N)c1nc2ccccc2nc1N1CCN(Cc2ccc3c(c2)OCO3)CC1` (configuration not stated) it was 2% (inactive). For `COc1ccc(C(c2nnnn2C2CCCCC2)N2CCN(c3ccccc3F)CC2)cc1` (configuration not stated), the inhibition was 3% (inactive). The same measure, in the same setting: the figure for `CCC(C)n1[nH]c(=O)cc1N` (configuration not stated) is 5% (inactive). For the molecule `COc1cc(OC)cc(C(=O)Nc2ncc3c(n2)CC(C)(C)CC3=O)c1`, the inhibition is 11% (inactive).

Regarding `Cc1nn2c3cc(N4CCOCC4)ccc3nc2c2ccccc12`, the inhibition was 0% (inactive). Still for that read-out and setting: the figure for `Fc1c(F)c(C(F)(F)F)c(F)c(F)c1N1CCN(c2ccc3nnc(C(F)(F)F)n3n2)CC1` is 0% (inactive); for `CC(=O)N1CCN(C(=O)Nc2cccc(C(F)(F)F)c2)CC1` it is 17% (inactive); for `C#CCN1CC(C)/C(=N/O)CC1C` (configuration not stated) it is 7% (inactive). Still for that read-out and setting: in the case of `COC(=O)CSc1nc(C2CC2)nc2ccccc12` it was 15% (inactive); in that of `COc1cc(C2C(C(=O)c3sc(C)nc3C)=C(O)C(=O)N2CCN(C)C)cc(OC)c1OC` (configuration not stated), 17% (inactive). Still for that read-out and setting: in the case of `CCc1nnc(NC(=O)c2cccs2)s1` it was 35% (active). With `COc1ccccc1NC(=O)C1=C(C)Nc2ncnn2C1c1ccc(C)o1` (configuration not stated), the inhibition is 3% (inactive). Moreover, under setting [1], the inhibition was 2.5%.

As for `CCOC(=O)CSc1nc2c(c(=O)n(Cc3ccccc3Cl)c(=O)n2C)n1C`, the inhibition was 5% (inactive). On the same count and under the same terms, the figure for `Fc1ccc2nc(Nc3nc4c(s3)CCCC4)sc2c1` is 8% (inactive).
